# Whole data set: some 81,000 sequences, median “one-hybrid fitness for binding parS DNA” near -0.17, cut for the highest 2% near 0.51. This is one part of a sample in which the highest values are shown more often than they occur.
# B1: Caulobacter ParB omega fusion; a variant is named by its letters at X, in order, B8GW30 (parent)
# chain: MESVVVGEPGMSEGRRGLGRGLSALLGEVDAAPAQAPGEQLGGSREAPIEILQRNPDQPRRTFREEDLEDLSNSIREKGVLQPILVRPSPDTAGEYQIVAGERAWRAAQRAGLKTVPIMVRELDDLAVLEIGIIENVQRADLNVLEEALSYKVLMEKFERTQENIAQTIGKSXSHVANXMRLLXLPDEVQSYLVSGELTAXHARAIAAAADPVALAKQIIEGGLSVRETEALARKAPNLSAGKSKGGRPPRVKDTDTQALESDLSSVLGLDVSIDHRGSTGTLTITYATLEQLDDLCNRLTRGI
# Variants of: B1
# Test: one-hybrid fitness for binding parS DNA (scaled: cognate 1, non-cognate 0); higher = stronger binding
# Details: with parS DNA site
# In short: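 Bacterial one-hybrid selection in E. coli USO rpoZ- hisB- pyrF- with a HIS3 reporter carrying the site 19 bp from the promoter, screening Caulobacter ParB libraries with four specificity codons randomised (NNS). Cells grew 48 hours at 37°C on M9-minus-histidine plus 0.1 mM IPTG and 5 mM 3-AT. Plasmids before and after selection were Illumina-sequenced, three replicate libraries pooled, and variants under 10 reads dropped. Fitness is the log change in variant-to-wild-type read ratio, rescaled to cognate 1, non-cognate 0.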
row,Variant,one-hybrid fitness for binding parS DNA
1,FLHS,≤ 0.2
2,LGVG,≤ 0.2
3,ALYT,≤ 0.2
4,QTLN,≤ 0.2
5,DVLN,≤ 0.2
6,TSTW,≤ 0.2
7,EGNL,≤ 0.2
8,RQNC,0.947
9,RQDC,0.863
10,RQDK,≤ 0.2
11,RQDQ,≤ 0.2
12,RQNN,0.435
13,RQND,0.221
14,AQKR,≤ 0.2
15,ICTY,≤ 0.2
16,TAVI,≤ 0.2
17,FVPC,≤ 0.2
18,LNCS,≤ 0.2
19,RVFA,0.611
20,DVAA,≤ 0.2
21,NVAA,≤ 0.2
22,RVAA,0.582
23,ELAG,≤ 0.2
24,GGPT,≤ 0.2
25,CRIG,≤ 0.2
26,ILFC,≤ 0.2

row,Variant,one-hybrid fitness for binding parS DNA
1,DQVG,≤ 0.2
2,LIPT,≤ 0.2
3,RQIP,≤ 0.2
4,RQIT,0.647
5,RQIS,0.87
6,RQIY,0.256
7,RQIC,0.735
8,RQPT,0.387
9,RQPP,≤ 0.2
10,RQPC,0.426
11,RQID,≤ 0.2
12,RQPS,0.535
13,RQIR,≤ 0.2
14,RQPN,≤ 0.2
15,PHRE,≤ 0.2
16,KTEC,≤ 0.2
17,QHGS,≤ 0.2
18,NLTC,≤ 0.2
19,VSIA,≤ 0.2
20,TPVW,≤ 0.2
21,SHLF,≤ 0.2
22,STKF,≤ 0.2
23,TPQT,≤ 0.2
24,VRSR,≤ 0.2
25,VFSG,≤ 0.2
26,HISS,≤ 0.2

row,Variant,one-hybrid fitness for binding parS DNA
1,ADIG,≤ 0.2
2,PGTC,≤ 0.2
3,LVVH,≤ 0.2
4,HWLK,≤ 0.2
5,MKPK,≤ 0.2
6,SPFG,≤ 0.2
7,RLNP,≤ 0.2
8,RLDT,0.806
9,RLNN,0.455
10,RLNT,0.908
11,RLDM,0.299
12,RLDR,≤ 0.2
13,HMTH,≤ 0.2
14,YIMG,≤ 0.2
15,ADTW,≤ 0.2
16,VKGM,≤ 0.2
17,WSTL,≤ 0.2
18,RAKD,≤ 0.2
19,RAVT,0.77
20,RAKN,0.462
21,RAKT,0.824
22,RAVK,≤ 0.2
23,RAVQ,0.23
24,RMYE,≤ 0.2
25,FKCS,≤ 0.2
26,AGFC,≤ 0.2

row,Variant,one-hybrid fitness for binding parS DNA
1,RTAS,0.968
2,RTFH,0.246
3,RTAD,≤ 0.2
4,RTFS,1.03
5,RTAP,≤ 0.2
6,RTFP,≤ 0.2
7,LFRV,≤ 0.2
8,GSFC,≤ 0.2
9,RVWI,≤ 0.2
10,RWKY,0.565
11,RWVY,≤ 0.2
12,RWKP,≤ 0.2
13,RWVS,0.616
14,RWKS,0.961
15,RWYY,0.248
16,RWKH,0.228
17,RWVN,≤ 0.2
18,RWVP,≤ 0.2
19,YYVT,≤ 0.2
20,MVNS,≤ 0.2
21,FTLM,≤ 0.2
22,AFVL,≤ 0.2
23,RKKF,0.238
24,RKVD,≤ 0.2
25,RKKM,0.231
26,RKKT,0.604

row,Variant,one-hybrid fitness for binding parS DNA
1,RKVR,≤ 0.2
2,RKVT,0.795
3,RPEH,≤ 0.2
4,KRWH,≤ 0.2
5,QVGR,≤ 0.2
6,CDRV,≤ 0.2
7,YIYL,≤ 0.2
8,MNCF,≤ 0.2
9,ICRD,≤ 0.2
10,RCQS,0.986
11,RPQS,≤ 0.2
12,RTQS,0.951
13,RIQD,≤ 0.2
14,RIQS,0.99
15,RAQN,0.436
16,RIQH,≤ 0.2
17,RAQS,0.998
18,RTQD,0.202
19,RTQH,0.332
20,RDQS,≤ 0.2
21,RAQD,≤ 0.2
22,CQTC,≤ 0.2
23,RWDL,≤ 0.2
24,WRAH,≤ 0.2
25,AEGK,≤ 0.2
26,AIFS,≤ 0.2

row,Variant,one-hybrid fitness for binding parS DNA
1,DPKT,≤ 0.2
2,RSQN,0.427
3,RSQS,0.984
4,RHQS,0.927
5,RHQN,0.382
6,RFQH,≤ 0.2
7,RSQD,≤ 0.2
8,RFQN,0.457
9,RFQS,1
10,RMQH,0.313
11,RHQH,≤ 0.2
12,RMQN,0.501
13,RMQS,1.02
14,GAHD,≤ 0.2
15,TLCR,≤ 0.2
16,MEVG,≤ 0.2
17,LAGY,≤ 0.2
18,QVDH,≤ 0.2
19,IRKY,≤ 0.2
20,FNNR,≤ 0.2
21,TAFI,≤ 0.2
22,QSRA,≤ 0.2
23,TERS,≤ 0.2
